# E-sel TNF inh – TNF alpha driven E-selectin expression inhibition; HUVEC TNFa-induced E-selectin immunofluorescence, high content; hit rate 0.71% among 120,000; inhibition, % at 2 µM;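 active = inhibition above the batch mean plus 3 SD, and confirmed as a hit on visual image review, cut at about 43% in these data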;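 also: 0% = TNF-stimulated DMSO wells and 100% = unstimulated control wells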
# cytoskel mod – modifiers of cytoskeleton assembly. HUVEC TNFa F-actin phalloidin imaging, high content. inhibition, % at 2 µM. hit rate 0.18% among 91,000;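 active = inhibition above the batch mean plus 3 SD and confirmed as a hit by visual image inspection, cut at about 30% in these data, passing the limit was not always enough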
# TNFa cytotox – HUVEC cytotoxicity counter-screen, TNF alpha stimulated; HUVEC TNFalpha-stimulated, Hoechst cell count, imaging; cell count reduction, % at 2 µM; hit rate 0.17% among 93,000; AID 848;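 active = cell count reduction exceeding the screen mean by over 5 SD, scaled to untreated wells per plate, cut at about 78% in these data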;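 also: cells counted after 24 h of TNF alpha exposure following the 1 h pretreatment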
# VCAM1 TNFa inh – reduces TNF alpha induced VCAM1 expression in HUVEC. inhibition, % at 2 µM. HUVEC TNFa-induced VCAM-1 immunofluorescence, high-content imaging. hit rate 0.48% among 95,000;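 active = inhibition above the batch mean plus 3 SD, with images confirmed as a hit by eye, cut at about 37% in these data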;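 also: 0% = TNF-stimulated DMSO wells and 100% = unstimulated control wells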
# * hit, by the source's call; nt = no result given. Rows were chosen to be rich in hits. Some 1.1% of all compounds tested hit in one or more screens of this group.
SMILES,E-sel TNF inh,cytoskel mod,TNFa cytotox,VCAM1 TNFa inh
C/C(=N\O)c1ccc2c3ccccc3n(C)c2c1,nt,-22.1,29.2,41.1*
COc1ccc(-n2c(SCC(=O)Nc3ccc4c(c3)OCO4)nc3c(c2=O)SCC3)cc1,nt,-0.9,16.6,7.3
O=C(CCc1ccccc1)Nc1ncc2c(n1)CCCC2=O,72.4*,-6.6,-14.2,-3.8
CCCCCOc1ccccc1C(=O)NCCC(=O)O,-12.2,-7.3,14.4,12.5
NC(=O)[C@@H]1CCCNc2c(I)cc([N+](=O)[O-])cc2C(=O)N[C@@H](CCCN=C(N)N)C(=O)N[C@@H](CCCN=C(N)N)C(=O)N1,-23.2,nt,nt,nt
CCOC(=O)c1sc(NC(=O)CSc2nc3c(cc2C#N)CCCCCC3)c(C#N)c1C,-25.2,3.9,-16.9,-13.3
C=CCn1c(SCC(=O)Nc2ccccc2OC)nnc1-c1ccccn1,2.6,24.1,8.4,-14.9
CC(C)n1cc(/C=C(\C#N)S(=O)(=O)c2ccccc2)c2ccccc21,-13.1,-25.4,-5.6,44.8
COc1ccc(C2=Nn3c(nnc3-c3ccccc3OC)SC2)cc1OC,-24.0,nt,54.9,47.5*
O=C(c1ccc(COCC(F)(F)F)o1)N1CCCCCC1,73.6*,5.1,-21.8,-14.0
CC(C)(C)NC(=S)NC(=O)C12CC3CCC(CC(C3)C1)C2,4.1,nt,nt,nt
CC(C)c1c(O)cc(-c2ccncc2)n(-c2ccc(Cl)cc2)c1=O,68.5*,nt,nt,nt
Cc1ncc(CO)c2cc(C(N)=O)c(=Nc3ccccc3)oc12,10.6,35.9*,-7.0,18.7
Cc1nc(N)c(Cc2ccccc2F)c(N)n1,2.1,nt,nt,nt
O=[N+]([O-])c1ccc(O)c(/C=N/Nc2ccc(Cl)nn2)c1,100.0*,24.8,14.6,63.4*
CC(C)Cn1c(-c2cccs2)nc2ccccc21,84.8*,-8.5,3.9,-2.8
CC(=O)c1ccc(NC(=O)CSc2nc(C)cc(C)c2C(N)=O)cc1,0.9,nt,nt,nt
Nc1ccc(Nc2ccncc2[N+](=O)[O-])cc1,-26.7,7.8,-10.6,9.0
COc1ccc(CCn2c(SCC(=O)Nc3cc(C)on3)nc3ccccc3c2=O)cc1OC,nt,-23.9,86.7*,38.0
c1ccc2c(-c3cc(C4CCNCC4)[nH]n3)cccc2c1,-28.9,nt,nt,nt
O=C(O)CCC(=O)NC1CCCCCCC1,-68.3,100.0*,nt,nt
CCN(CC)c1ccc(C2C(C(=O)OCCOC)=C(C)NC3=C2C(=O)CC(C)(C)C3)cc1 (stereo unspecified),61.4*,-43.6,-12.5,2.1
OCCN=C1CCCc2c1[nH]c1ccc(Br)cc21,nt,-8.4,44.7,92.1*
Cc1c(NC(=O)c2ccccc2N)cccc1C(=O)O,-3.3,-4.4,-20.8,21.1
CCOc1ccc(-n2c(SCC(=O)Nc3nccs3)nc3c(c2=O)SCC3)cc1,-35.2,nt,nt,nt
SMILES,E-sel TNF inh,cytoskel mod,TNFa cytotox,VCAM1 TNFa inh
NC1=Nc2cccc3cccc1c23,6.2,nt,nt,nt
COc1ccc(CCNC(=O)CC2SC(=NCc3ccccc3)NC2=O)cc1 (stereo unspecified),-5.3,nt,nt,nt
CCN(CC)c1ccc(NC(=O)C2CC3CCC2C3)cc1 (stereo unspecified),96.2*,nt,nt,nt
CCc1c(O)nc(SCC(=O)Nc2ccc3c(c2)CCC3)[nH]c1=O,3.1,-6.5,-20.2,1.8
CCOC(=O)c1cccc(NC(=O)CSc2nnc(-c3ccoc3C)n2CCOC)c1,100.0*,-73.4,90.9*,49.9
Cc1cc(C)cc(C(=O)Oc2coc(CSc3nnc(NC(=O)C4CC4)s3)cc2=O)c1,61.1*,nt,nt,nt
CCC(=O)Nc1cccc(C(=O)/C=C/c2cc(Br)ccc2OC)c1,46.2,-23.6,5.2,68.8*
COc1ccc(-n2c(C)c3c(OC)cccc(=O)c3c2C)cc1,56.3*,8.2,-3.1,-6.5
CC(C)(C)c1nn2cnnc2n(/N=C/c2cccc3ccccc23)c1=O,-42.5,nt,nt,nt
Cc1c(Cl)cccc1N1C(=O)CC(N(O)c2ccccc2)C1=O (stereo unspecified),99.8*,-1.2,-13.7,-19.0
COC(=O)c1ccccc1N1C(=O)[C@@H]2C(c3ccc(F)cc3)=NO[C@@H]2C1=O,67.5*,25.7,-8.3,-4.9
Nc1cccc(-n2nncc2-c2ccc(Cl)cc2)c1,65.1*,-8.7,-4.2,10.7
C=CCOc1c2ccc(C(=O)NCc3ccc(OC)cc3)cc2nn1C,12.7,-15.5,-24.8,-9.9
CN1C(=O)/C(=C/c2ccccc2Cl)Sc2ccc(C(=O)NCc3cccnc3)cc21,-6.0,nt,nt,nt
Cn1c(=O)[nH]c(=O)c2c1nc(CN1CCN(Cc3ccccc3)CC1)n2CC(N)=O,49.9*,nt,nt,nt
COc1ccc(-c2nnc3n2N=C(C)CS3)cc1,29.8,-0.9,-10.5,4.6
CC(C)(C)C(=O)/C(=C\c1ccc([N+](=O)[O-])cc1)n1cncn1,65.9*,5.4,-14.3,12.7
CCOC(=O)c1sc2nc(CSc3nc4ccccc4n3CC)[nH]c(=O)c2c1C,76.7*,-25.5,-4.2,-10.5
CS(=O)(=O)Nc1ccc(C(=O)N2CCN(c3ccccc3F)CC2)cc1,10.2,-33.1,-13.4,27.5
O=S1(=O)CCN(C(CCO)c2cccc(C(F)(F)F)c2)CC1 (stereo unspecified),94.8*,nt,nt,nt
Cn1cccc1C(=O)OCC(=O)NC1CCS(=O)(=O)C1 (stereo unspecified),-24.9,nt,nt,nt
O=[N+]([O-])c1ccc(Cl)cc1Sc1nc2ccccc2o1,19.5,23.3,1.9,8.7
CC(C)C(C(=O)O)N1CCS(=O)(=O)CC1 (stereo unspecified),79.8*,nt,nt,nt
O=C(O)/C=C/c1ccc2ccccc2n1,85.0*,-5.2,-5.9,3.4
COc1ccc(CCNc2oc(-c3ccc(OC)c(OC)c3)nc2C#N)cc1,5.0,-0.4,20.2,23.7
SMILES,E-sel TNF inh,cytoskel mod,TNFa cytotox,VCAM1 TNFa inh
CN1CCN(C(=O)CCc2nc3ccccc3c(=O)[nH]2)CC1,11.9,-5.4,-10.9,-14.9
CC(C)(C)C1CCC(OCC(O)CN2CCN(c3ccccn3)CC2)CC1 (stereo unspecified),-13.9,nt,nt,nt
CN1CCC(N(C)C(=S)NC(=O)C23CC4CC(CC(C4)C2)C3)CC1,78.7*,nt,nt,nt
COc1ccc(NC(=O)c2oc3ccccc3c2C)c(OC)c1,-1.9,6.2,-14.3,16.2
CN(C)CCNC(=O)c1cc2sc3ccccc3c2s1,-16.9,nt,nt,nt
CC(=O)c1ccc(N2CCN(C(=O)C3CCCN(S(=O)(=O)c4c(C)[nH]c(=O)[nH]c4=O)C3)CC2)cc1 (stereo unspecified),10.9,nt,nt,nt
O=c1c2c(-c3ccc([N+](=O)[O-])cc3)csc2nc2n1CCCCC2,-7.3,nt,nt,nt
CCOc1cc(C(=O)OCC(=O)c2c(C)[nH]c3ccccc23)ccc1OCC(=O)N1CCOCC1,-10.9,50.5*,77.9,37.6
COc1cccc(/C=N/NC(=O)CSc2nnc(C)n2-c2ccccc2)c1O,-20.9,-17.3,-8.1,6.1
Cc1ccc(C)c(N(CC(=O)NC2CCCC2)C(=O)c2cc3cc4cc(C)ccc4nc3s2)c1,nt,1.1,84.5*,47.6
COc1ccc(NS(=O)(=O)c2cc(C)ccc2NC(=O)c2cc(C)oc2C)cc1,2.0,-59.1,32.2,44.4*
O=C(N/N=C/c1ccc([N+](=O)[O-])o1)C1CC1,-6.9,nt,nt,nt
CN1c2ccccc2C2(C)CCCC3=Cc4cccc([N+](=O)[O-])c4OC312 (stereo unspecified),69.2*,nt,nt,nt
CCC(=O)c1cc(F)c(N2CCN(S(=O)(=O)c3ccc(C)cc3)CC2)cc1C,11.5,-11.5,-9.3,-18.8

# Compound activity deposited in PubChem by Columbia University Molecular Screening Center.
